Values joined by “and” are separate entries in the source; they are usually repeats but may differ in a detail not shown here. Equal entries are not always repeated. Results filed as inconclusive are left out. Active and inactive are the calls of the source. Unless noted, the call rests on the fitted dose curve; in most records, active means well fitted curve in the direction sought with a large enough effect in the repeat runs; inconclusive means weak or mixed curves; inactive means no such curve, though single readings can be large; an effect the other way counts as inactive or inconclusive.
Experiments:
[1] = qHTS assay to identify small molecule antagonists of the glucocorticoid receptor (GR) signaling pathway - cell viability counter screen (AID 720693); further: nearly all actives have a fitted effect of over 55% in size; further: potency means the concentration at half of the fitted maximal effect
[2] = qHTS assay for identifying genotoxic compounds that show differential cytotoxicity against isogenic chicken DT40 cell lines with known DNA damage response pathways - Rev3 mutant cell line (AID 743014); further: nearly all actives have a fitted effect of over 55% in size; further: potency means the concentration at half of the fitted maximal effect
[3] = qHTS assay to identify small molecule antagonists of the androgen receptor (AR) signaling pathway - cell viability counter screen (AID 743033; further: nearly all actives have a fitted effect of over 45% in size)
[4] = target: Androgen receptor (Homo sapiens) (UniProt P10275); assay: qHTS assay to identify small molecule antagonists of the androgen receptor (AR) signaling pathway (AID 743035; active means well fitted inhibition curve with a large enough effect in the signal ratio in the repeat runs, not every such curve was filed as active; the % refers to the signal ratio)
Androgen receptor (Homo sapiens), sequence (P10275 whole entry, looked up): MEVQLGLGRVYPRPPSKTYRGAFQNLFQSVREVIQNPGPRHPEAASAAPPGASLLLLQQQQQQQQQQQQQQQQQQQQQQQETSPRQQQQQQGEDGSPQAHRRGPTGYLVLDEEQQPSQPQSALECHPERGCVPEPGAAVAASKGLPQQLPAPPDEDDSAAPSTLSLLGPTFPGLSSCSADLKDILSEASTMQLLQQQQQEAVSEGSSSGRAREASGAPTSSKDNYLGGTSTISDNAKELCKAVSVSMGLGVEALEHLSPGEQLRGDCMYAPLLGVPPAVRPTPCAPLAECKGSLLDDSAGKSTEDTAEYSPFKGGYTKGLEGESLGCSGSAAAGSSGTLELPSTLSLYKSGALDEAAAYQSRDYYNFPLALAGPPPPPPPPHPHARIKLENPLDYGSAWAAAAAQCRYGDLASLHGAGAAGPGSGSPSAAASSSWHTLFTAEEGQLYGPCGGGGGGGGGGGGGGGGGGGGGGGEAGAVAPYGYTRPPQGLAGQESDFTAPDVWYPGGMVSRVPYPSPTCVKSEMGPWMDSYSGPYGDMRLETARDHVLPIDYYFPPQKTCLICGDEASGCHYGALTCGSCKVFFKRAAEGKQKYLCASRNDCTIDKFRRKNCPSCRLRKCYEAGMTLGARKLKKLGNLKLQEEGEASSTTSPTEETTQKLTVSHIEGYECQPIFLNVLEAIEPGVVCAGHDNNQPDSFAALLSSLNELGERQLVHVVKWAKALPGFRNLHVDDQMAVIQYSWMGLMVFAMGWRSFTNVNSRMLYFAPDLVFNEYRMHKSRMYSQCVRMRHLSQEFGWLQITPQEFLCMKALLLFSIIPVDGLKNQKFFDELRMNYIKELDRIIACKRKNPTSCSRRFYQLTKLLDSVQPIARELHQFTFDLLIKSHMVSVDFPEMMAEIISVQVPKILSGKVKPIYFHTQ
Outline: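 R1881 agonist challenge of a HEK293 UAS-beta-lactamase AR reporter line in the presence of compound (16 h, 37C); signal taken as FRET fluorescence after 2 h with LiveBLAzer B/G substrate at room temperature.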

[5] = target: Androgen receptor (Homo sapiens) (UniProt P10275); assay: qHTS assay to identify small molecule agonists of the androgen receptor (AR) signaling pathway (AID 743036; active means well fitted activation curve with a large enough effect in the signal ratio in the repeat runs, with a control signal flat, not every such curve was filed as active; the % refers to the signal ratio)
Outline: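 AR-bla HEK293 cells, 2,000/well; 4 h preincubation 37C/5% CO2; compound (DMSO) 16 h at 37C; LiveBLAzer B/G FRET substrate 2 h RT; fluorescence intensity read-out.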

[6] = target: Androgen receptor (Homo sapiens) (UniProt P10275); assay: qHTS assay to identify small molecule agonists of the androgen receptor (AR) signaling pathway using the MDA cell line (AID 743040; further: nearly all actives have a fitted effect of over 20% in size)
Outline: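 Cell-based luciferase reporter: MDA-kb2, MMTV promoter (AR + GR response elements). 16 h compound exposure at 37C; ONE-Glo, 30 min RT, luminescence.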

[7] = qHTS assay to identify small molecule antagonists of the androgen receptor (AR) signaling pathway using the MDA cell line - cell viability counter screen (AID 743041; further: nearly all actives have a fitted effect of over 45% in size)
Outline: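 In this qHTS counter assay, fluorescence intensity after CellTiter-Fluor addition indicated viability of MDA-kb2 AR-luc cells given compounds and R1881 for 16 h at 37C.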

[8] = target: Androgen receptor (Homo sapiens) (UniProt P10275); assay: qHTS assay to identify small molecule antagonists of the androgen receptor (AR) signaling pathway using the MDA cell line (AID 743042; further: nearly all actives have a fitted effect of over 55% in size)
Outline: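 MDA-kb2 cells (human breast carcinoma, stably carrying an MMTV-luciferase reporter responsive to AR and GR) were plated at 3,000 cells/well and preincubated 5 hr at 37C, then given compound plus R1881 agonist for 16 h. ONE-Glo luminescence was read.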

[9] = qHTS assay for identifying genotoxic compounds that show differential cytotoxicity against isogenic chicken DT40 cell lines with known DNA damage response pathways - Rad54/Ku70 mutant cell line (AID 743015); further: nearly all actives have a fitted effect of over 60% in size; further: potency means the concentration at half of the fitted maximal effect
[10] = qHTS assay for identifying genotoxic compounds that show differential cytotoxicity against isogenic chicken DT40 cell lines with known DNA damage response pathways - wild type cell line (AID 743012); further: nearly all actives have a fitted effect of over 60% in size; further: potency means the concentration at half of the fitted maximal effect
Outline: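 Endpoint: CellTiter-Glo luminescence, 30 min RT. Cells: wild type DT40, 300/well. Exposure: compounds in DMSO, 40 h, 37 C/5% CO2, after ~0.5 h pre-incubation.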

Measured: Potency

CCCCCCCCCCCCCCCCOS(=O)(=O)O
not listed: [9] | [10]
inactive: all other assays above

COc1cc(Cl)c(OC)cc1N
inactive: [1] | [3] | [7]

CC(C)Nc1ccc(NC(C)C)c2c1C(=O)c1ccccc1C2=O
inactive: [1] | [9] | [3] | [7]

CCCCc1ncc(/C=C(\Cc2cccs2)C(=O)O)n1Cc1ccc(C(=O)O)cc1
inactive: [10] | [2] | [9] | [3] | [7]

CCCCCCCCCCO[C@@H]1O[C@H](CO)[C@@H](O)[C@H](O)[C@H]1O
active: [2] 61.1 µM
inactive: [1] | [7]

Cc1ccc(N=Nc2c(O)c(C(=O)O)cc3ccccc23)c(S(=O)(=O)O)c1
inactive: [1] | [3] | [7]

CCCCC1=NC2(CCCC2)C(=O)N1Cc1ccc(-c2ccccc2-c2nn[nH]n2)cc1
inactive: [1] | [9] | [3] | [7]

ClCCOCCOCCCl
inactive: [10] | [2] | [9] | [3] | [7]

CCC(CC)Nc1ccc(C)c(C)c1
inactive: [1] | [3] | [7]

COc1ccnc(CS(=O)c2nc3ccc(OC(F)F)cc3[nH]2)c1OC (centres undefined)
inactive: [1] | [3] | [7]

c1cc(CCCc2ccncc2)ccn1
inactive: [1] | [3] | [7]

CCNc1cc(O)ccc1C
inactive: [1] | [9] | [3] | [7]

O=[N+]([O-])c1ccc2[nH]ncc2c1
inactive: [1] | [3] | [7]

C=CCOc1ccccc1OCC(O)CNC(C)C (centres undefined)
inactive: [10] | [2] | [9] | [3] | [7]

CC(C)(C)Cl
inactive: [10] | [2] | [9] | [3] | [7]

O=C(Nc1ccc(S(=O)(=O)N2CCOCC2)cc1)c1cc(Cl)ccc1NS(=O)(=O)c1ccc(Cl)s1
active: [1] 16.9 µM
inactive: [3] | [7]

Brc1c2ccccc2cc2ccccc12
inactive: [10] | [2] | [9] | [3] | [7]

C[Si](C)(CCCN)O[Si](C)(C)CCCN
inactive: [1] | [3] | [7]

CCc1cc(C2=C(C(=O)O)N(c3ccccc3C(F)(F)F)S(=O)(=O)c3ccccc32)cc2c1OCO2
inactive: [1] | [3] | [7]

c1ccc(C(O[C@H]2CCCN(CCc3ccc4c(c3)OCO4)C2)c2ccccc2)cc1
inactive: [3] | [7]
active: [10] 23.7 µM | [2] 29.8 µM | [9] 29.8 µM

C[C@H]1C[C@H]2[C@@H]3CCC4=CC(=O)C=C[C@]4(C)[C@@]3(Cl)[C@@H](O)C[C@]2(C)[C@@]1(O)C(=O)CO
inactive: [10] | [2] | [9] | [3] | [7]

CCOCC(O)COc1ccc(NC(=O)CC[S+](C)C)cc1 (centres undefined)
inactive: [1] | [9] | [3] | [7]

CC(C)C[C@H]1C(=O)N2CCC[C@H]2[C@]2(O)O[C@](NC(=O)[C@@H]3C=C4c5cccc6[nH]c(Br)c(c56)C[C@H]4N(C)C3)(C(C)C)C(=O)N12
active: [10] 5.31 µM and 11.6 µM | [2] 10.6 µM and 7.34 µM | [9] 7.5 µM and 10.4 µM
inactive: [3] | [7]

Cc1cccc(Nc2ccccc2)c1
inactive: [1] | [5] | [6] | [7]
active: [2] 30.6 µM

OC(C#CCN1CCCC1)(c1ccccc1)c1ccccc1
inactive: [1] | [3] | [7]
active: [9] 26.6 µM

O=C(CS)Nc1ccccc1
active: [10] 11.9 µM | [2] 21.1 µM | [9] 18.8 µM

CC(=O)c1ccc2c(c1)N(CCCN1CCC(CCO)CC1)c1ccccc1S2
inactive: [3] | [7]
active: [10] 12.7 µM | [2] 12.7 µM | [9] 11.4 µM

CCc1c(C(=O)NN2CCCCC2)nn(-c2ccc(Cl)cc2Cl)c1-c1ccc(Br)cc1
active: [10] 13.7 µM | [2] 15.4 µM | [9] 13.7 µM
inactive: [3] | [7]

CCOC(=O)Cc1cccc2ccccc12
inactive: [1] | [9] | [3] | [7]

CC(C)(O)c1ccc(CNC(=O)c2cccnc2Oc2ccc(F)cc2)cc1
inactive: [1] | [7]

COc1ccc(C(=O)Nc2nc3ccccc3c(NCc3ccccc3)c2C#N)cc1
active: [10] 27.3 µM | [2] 38.6 µM | [9] 15.4 µM
inactive: [3] | [7]

C[N+]1(C)CCC(OC(=O)C(O)(c2ccccc2)C2CCCC2)C1 (centres undefined)
inactive: [1] | [3] | [7]

CC(=O)c1cccc([N+](=O)[O-])c1
inactive: [1] | [3] | [7]

CCCCCCCCCCCC(=O)OC[C@@H](O)[C@H]1OC[C@H](OCCO)[C@H]1OCCO
inactive: [1] | [7]
active: [2] 53.2 µM

O=C(O)c1ccccc1Cl
inactive: [10] | [2] | [9] | [3] | [7]

CNCCCN1c2ccccc2CCc2ccccc21
active: [10] 4.52 µM | [2] 16 µM | [9] 11.4 µM
not listed: [1] | [4]
inactive: all other assays above

O=P(O)(OCc1ccccc1)OCc1ccccc1
inactive: [10] | [2] | [9] | [3] | [7]

O=C1CCC(=O)O1
inactive: [10] | [2] | [9] | [3] | [7]
